Compounds without any hit were thinned out: in the full panel of roughly 83,000, 20% have a hit.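 Assay: single dose, 48 h. Readout: percent growth (0 = no net growth; negative = cell death). Active: <10.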 Active and inactive are the calls of the source.

In the assay the test system is HL-60(TB) leukemia. The experiment in a line: NCI-60 one-dose screen, 48 h (100 = growth as untreated, 0 = no growth, -100 = all killed). Particulars: 10 µM unless noted.
As to `COc1ccccc1/C(C)=N/NC(=O)CSc1nc2ccccc2c(=O)n1Cc1ccc(S(N)(=O)=O)cc1`, the growth is 101% (inactive). With `CC(=O)C(C)Cc1cc2c(cc1C)C(C)(C)CCC2(C)C` (stereo not given) the figure was 101% (inactive). In the case of `CCN(C(=O)c1cc2ccccc2[nH]1)[C@H]1CCC[C@@H](NCc2ccc(OC)cc2)C1`, the growth is 117% (inactive). Turning to `O=C1NC(=O)C(c2cnc3ccccn23)=C1c1cn2c3c(cc(F)cc13)CN(C(=O)N1CCCCC1)CC2`, the growth was 48.1% (inactive). On to `O=c1nc2n(nc1/C=C/c1ccco1)CC(c1ccc(Cl)cc1)=NN2`, for which the growth is 70.1% (inactive). In the case of `O=C(/C(=C(\C(=O)c1ccccc1)c1ccccc1)c1ccccc1)c1ccccc1`, the growth was -1.48% (active). Consider `O=C1Nc2ccccc2/C1=C\c1cccc(/C=C2/C(=O)Nc3ccccc32)n1`, for which the growth is -48.6% (active). With `O=C(O)CCCl` the figure was 107% (inactive); with `Cn1cc(-c2ncnc3ccc(-c4cnc(Cl)c(NS(C)(=O)=O)c4)cc23)c2ccccc21`, 17.9% (inactive); with `COc1cc(Nc2cn[nH]c2-c2ccc(Cl)cc2)cc(OC)c1OC`, 14.6% (inactive). Next, `CCN(CC)CCNc1ncnc2c1cnn2-c1ccc(Cl)cc1`: 39.1% (inactive); `CCCSC1=NC2C(N(CC)C(=O)N2CC)N1/N=C/C=C/c1ccccc1[N+](=O)[O-]` (stereo not given): -29.8% (active); `O=C(CN1CCN(c2ccccc2)CC1)N1CCN(c2nnc(-c3ccc(Cl)cc3)c(-c3ccc(Cl)cc3)n2)CC1`: -40.7% (active). With `NC(=S)N/N=C/c1ncccc1O` the figure was -23.2% (active); with `C=C(C)[C@H]1CC/C(C)=C/CC[C@]2(C)O[C@H]2CC/C(COC(=O)[C@@H](OC(C)=O)[C@H](NC(=O)c2ccccc2)c2ccccc2)=C\[C@@H]1O`, 91% (inactive). For the compound `Nc1nc2c(c3ncncc13)C(c1cccc(C(F)(F)F)c1)Cc1ncncc1-2` (stereo not given), the growth is 10.7% (inactive).

Consider `FC(F)c1nc2ccccc2n1-c1nc(N2CCOCC2)nc(N2CCOCC2)n1`, for which the growth was 15.1% (inactive). With `COc1ccc(C2C(c3nn[nH]n3)=C(N)Oc3c2ccc2ccccc32)cc1` (stereo not given) the figure was 31.9% (inactive). Next, `O=c1[nH]c(SCc2ccccc2)nc2nc(Nc3ccc(NC(=S)Nc4ccccc4)cc3)nc(-c3ccc(O)cc3O)c12`: 117% (inactive). With `CCOC(=O)c1c(C)c(C(=O)OCC)n(C)c1C` the figure was 85.9% (inactive); with `COc1cc2nn(-c3ccccc3N)nc2cc1OC`, 102% (inactive). Regarding `COc1ccc(CN2c3ccccc3CCc3ccccc32)cc1F`, the growth was -25.7% (active). With `CCOC(=O)Cn1nnc(-c2ccc(OCc3ccccc3F)cc2)n1` the figure was 102% (inactive); with `O=CNc1c(Cl)cc2c(c1Cl)Cc1cc([N+](=O)[O-])ccc1-2`, 17.5% (inactive). With `C=C(C)COC(=O)c1ccccc1C(=O)OCC1(C)CO1` (stereo not given) the figure was 133% (inactive).
